PubChem BioAssay AID623970 (The Scripps Research Institute Molecular Screening Center, 2012)
Activity calls are given as the source filed them. No stated cut-off is given here; in the data, active means IC50 below about 90 µM; inactive means the rest.

experiment: compound-DNA interaction, SYBR readout – biochemical, fluorescence, artefact control for HCV NS3 helicase inhibitor project, late-stage follow-up (AID 623970); conditions: DNA binding, SYBR dye displacement fluorescence

| Compound | IC50 |
| --- | --- |
| Cc1ccc2nc(-c3ccc4nc(-c5ccc(NC(=O)c6ccc7nc(-c8ccc(NC(=O)OCC9c%10ccccc%10-c%10ccccc%109)cc8)sc7c6)cc5)sc4c3)sc2c1S(=O)(=O)O | 22 µM (active) |
| Cc1ccc2nc(-c3ccc4nc(-c5ccc(NC(=O)c6c(F)cccc6C(F)(F)F)cc5)sc4c3)sc2c1S(=O)(=O)O | 64 µM (active) |
| Cc1ccc2nc(-c3ccc(NC(=O)c4ccc(NC(=O)c5ccccc5)cc4)cc3)sc2c1S(=O)(=O)O | > 100 µM (inactive) |
| Cc1ccc2nc(-c3ccc4nc(-c5ccc(NC(=O)c6ccc7ncoc7c6)cc5)sc4c3)sc2c1S(=O)(=O)O | 46 µM (active) |
| Cc1ccc2nc(-c3ccc4nc(-c5ccc(NC(=O)Nc6ccc(F)cc6)cc5)sc4c3)sc2c1S(=O)(=O)O | 74 µM (active) |
| Cc1ccc(NC(=O)Nc2ccc(-c3nc4ccc(-c5nc6ccc(C)c(S(=O)(=O)O)c6s5)cc4s3)cc2)cc1 | 18 µM (active) |
| Cc1ccc2nc(-c3ccc4nc(-c5ccc(NC(=O)c6ccc(Br)cc6)cc5)sc4c3)sc2c1S(=O)(=O)O | 30 µM (active) |
| Cc1ccc2nc(-c3ccc4nc(-c5ccc(NC(=O)c6cc(C(F)(F)F)ccc6F)cc5)sc4c3)sc2c1S(=O)(=O)O | > 100 µM (inactive) |
| CCN(CC)c1ccc(-c2nc3ccc(-c4nc5ccc(C)c(S(=O)(=O)O)c5s4)cc3s2)cc1 | 26 µM (active) |
| Cc1ccc2nc(-c3ccc(NC(=O)c4ccc(C(F)(F)F)cc4)cc3)sc2c1S(=O)(=O)O | > 100 µM (inactive) |
| Cc1ccc2nc(-c3ccc4nc(-c5ccc(NC(=O)c6cccc(Cl)c6)cc5)sc4c3)sc2c1S(=O)(=O)O | > 100 µM (inactive) |
| Cc1ccc2nc(-c3ccc4nc(-c5ccc(NC(=O)c6ccc7nc(-c8ccc(N)cc8)sc7c6)cc5)sc4c3)sc2c1S(=O)(=O)O | 68 µM (active) |
| NS(=O)(=O)c1ccc2nc(NC(=O)c3ccc4ncsc4c3)sc2c1 | > 100 µM (inactive) |
| Cc1ccc2nc(-c3ccc(NC(=O)c4ccc(NS(=O)(=O)c5ccccc5)cc4)cc3)sc2c1S(=O)(=O)O | > 100 µM (inactive) |
| Cc1ccc2nc(-c3ccc4nc(-c5ccc6nc(-c7ccc8nc(-c9ccc(N)cc9)sc8c7)sc6c5)sc4c3)sc2c1S(=O)(=O)O | 14 µM (active) |
| Cc1cc2sc(-c3ccc4nc(-c5ccc(N)cc5)sc4c3)nc2cc1S(=O)(=O)O | 32 µM (active) |
| Cc1cc(C(O)(c2ccc(Nc3ccccc3)cc2)c2ccc(Nc3ccc(S(=O)(=O)O)cc3)cc2)ccc1N (centres undefined) | 17 µM (active) |
| Cc1ccc2nc(-c3ccc4nc(-c5ccc(NC(=O)Nc6ccc(C(F)(F)F)cc6)cc5)sc4c3)sc2c1S(=O)(=O)O | 18 µM (active) |
| Cc1ccc2nc(-c3ccc4nc(-c5ccc(N(C)C(=O)c6ccc7ccccc7c6)cc5)sc4c3)sc2c1S(=O)(=O)O | > 100 µM (inactive) |
| Cc1ccc2nc(-c3ccc(N)cc3)sc2c1S(=O)(=O)O | > 100 µM (inactive) |
| Cc1ccc2nc(-c3ccc4nc(-c5ccc(NC(=O)c6ccc(C(C)(C)C)cc6)cc5)sc4c3)sc2c1S(=O)(=O)O | 16 µM (active) |
| Cc1ccc2nc(-c3ccc(NC(=O)c4ccc(NC(=O)c5ccc(NC(=O)OCC6c7ccccc7-c7ccccc76)cc5)cc4)cc3)sc2c1S(=O)(=O)O | > 100 µM (inactive) |
| Cc1ccc(C(=O)Nc2ccc(-c3nc4ccc(-c5nc6ccc(C)c(S(=O)(=O)O)c6s5)cc4s3)cc2)cc1 | > 100 µM (inactive) |
| Cc1ccc2nc(-c3ccc4nc(-c5ccc(NC(=O)c6ccc(N)cc6)cc5)sc4c3)sc2c1S(=O)(=O)O | 55 µM (active) |
| Cc1ccc2nc(-c3ccc(NC(=O)c4ccc(NC(=O)c5ccc(N)cc5)cc4)cc3)sc2c1S(=O)(=O)O | > 100 µM (inactive) |
| Cc1ccc2nc(-c3ccc4nc(-c5ccc(NC(=O)c6ccccc6)cc5)sc4c3)sc2c1S(=O)(=O)O | > 100 µM (inactive) |
| COc1ccc(NC(=O)Nc2ccc(-c3nc4ccc(-c5nc6ccc(C)c(S(=O)(=O)O)c6s5)cc4s3)cc2)cc1 | 73 µM (active) |
| Cc1ccc2nc(-c3ccc4nc(-c5ccc(NCc6ccccc6)cc5)sc4c3)sc2c1S(=O)(=O)O | 27 µM (active) |
| Cc1ccc2nc(-c3ccc4nc(-c5ccc(NC(=O)c6ccc(N(C)C)cc6)cc5)sc4c3)sc2c1S(=O)(=O)O | > 100 µM (inactive) |
